# Source: PubChem (National Center for Advancing Translational Sciences (NCATS))
# PI5P4Ka inh: blocks human PI5P4K alpha kinase activity; P48426; PI5P4Kalpha enzyme, ADP-Glo luminescence, 60 min; stronger effect = lower value; max response, %; hit rate 1.2% among 330,000; active means max response of -50% or lower; inconclusive means between -30% and -50%; inactive means -30% or higher; further: value at the top dose of about 77 µM; on the % scale 0 is the no-effect control and ±100 the full control effect
#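 Single end-point luminescence (ADP-Glo) quantified ADP from PI5P4Kalpha turnover; ATP 5 microM final, 1 h at RT, 0.1% CHAPS and 0.28 mM EGTA in HEPES pH 7.4.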
# L3MBTL1 inh: blocks human L3MBTL1 | Q9Y468 | AlphaScreen L3MBTL1–H3K9me1 peptide binding | Potency, µM (top dose mostly 57.1 µM), inactives show at the highest dose activity, negative = inhibition, hits mostly inhibitors | hit rate 0.66% among 230,000; further: potency means the concentration at half of the fitted maximal effect; on the % scale 0 is the no-effect control and ±100 the full control effect; nearly all actives have a fitted effect of over 60% in size
#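 L3MBTL1 (50 nM) pre-complexed 30 min with biotinylated H3(1-15)K9me1 peptide (75 nM), then compounds added for 30 min at room temperature; AlphaScreen streptavidin donor/nickel chelate acceptor beads (10 ug/mL final) read after 30 min dark incubation.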
# BAZ2B block: blocks human BAZ2B; AlphaScreen BAZ2B-H3K14Ac peptide displacement; Potency, µM (titrated, usually from 114 µM), for inactives: at the top dose activity change, negative = inhibition, hits mostly inhibitors; hit rate 4.4% among 360,000; further: potency means the concentration at half of the fitted maximal effect; on the % scale 0 is the no-effect control and ±100 the full control effect; nearly all actives have a fitted effect of over 60% in size
#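 Protein-peptide AlphaScreen: BAZ2B 50 nM, b-H3K14Ac 50 nM, 1x PBS pH 7.4 + 0.01% Tween-20. Preincubation 30 min RT; cpd 30 min RT (top 110 uM); beads 20 min RT, light-protected.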
# JMJD2A Tudor inh: blocks the human JMJD2A Tudor domain; O75164; AlphaScreen JMJD2A-Tudor / H3K4me3 peptide binding; Potency, µM (doses to about 114 µM), for the others: at the highest dose activity change, negative = inhibition, actives largely listed as inhibitors; hit rate 4.4% among 390,000; AID 504339; further: potency means the concentration at half of the fitted maximal effect; on the % scale 0 is the no-effect control and ±100 the full control effect; nearly all actives have a fitted effect of over 50% in size
# JMJD2E inh: inhibitors of human JMJD2E histone demethylase; AID 2147; JMJD2E catalytic domain, FDH-coupled NADH fluorescence (FDH is formaldehyde dehydrogenase); hit rate 1.6% among 230,000; Potency, µM (highest dose often 57.1 µM), for the others: at the top dose activity change, negative = inhibition, hits mostly inhibitors; active means well fitted inhibition curve with a large enough effect, not every such curve was filed as active; inconclusive means small, poorly fitted or top-dose-only effect, or another doubt; inactive means no such curve, though single readings can be large or run the other way;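 further: potency means the concentration at half of the fitted maximal effect; 0% = wells with enzyme and -100% = buffer wells without enzyme; nearly all actives have a fitted effect of over 50% in size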
# Target sequence (B2RXH2 1-337 limits assumed): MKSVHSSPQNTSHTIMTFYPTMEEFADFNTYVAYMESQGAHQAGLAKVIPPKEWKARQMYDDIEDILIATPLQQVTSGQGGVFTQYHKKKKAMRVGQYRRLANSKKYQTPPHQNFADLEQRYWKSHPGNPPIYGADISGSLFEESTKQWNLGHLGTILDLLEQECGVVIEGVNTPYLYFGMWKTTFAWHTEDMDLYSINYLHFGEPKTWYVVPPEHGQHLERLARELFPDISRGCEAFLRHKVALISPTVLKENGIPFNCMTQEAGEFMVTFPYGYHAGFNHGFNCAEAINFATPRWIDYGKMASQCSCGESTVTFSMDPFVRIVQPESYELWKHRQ
# HP1b chromo inh: blocks HP1-beta chromodomain binding to methylated histone tails | hit rate 0.56% among 390,000 | Potency, µM (doses to about 114 µM), for the others: at the top dose activity change, negative = inhibition, usual class: inhibitors | P83916 | AlphaScreen HP1-beta / biotin-H3K9me3 peptide binding; further: potency means the concentration at half of the fitted maximal effect; nearly all actives have a fitted effect of over 70% in size
# Target sequence (P83916 whole entry, looked up): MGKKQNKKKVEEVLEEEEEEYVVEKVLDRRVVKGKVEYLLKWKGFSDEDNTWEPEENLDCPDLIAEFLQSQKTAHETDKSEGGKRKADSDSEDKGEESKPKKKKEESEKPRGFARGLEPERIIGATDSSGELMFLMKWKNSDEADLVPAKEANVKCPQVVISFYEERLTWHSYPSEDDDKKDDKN
#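 AlphaScreen: HP1-beta (50 nM) preformed 30 min with biotin-H3(1-18)K9me3 peptide (50 nM) in PBS pH 7.4, 0.01% Tween-20. Compound added for 30 min at RT, then streptavidin donor/nickel chelate acceptor beads (10 ug/mL) for 30 min.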
# * marks the source's active call; other numbers are inactive results; ? = inconclusive; · = no result shown; [ ] = remark or other dose. Only some compounds are listed: those with a hit (about 5.7% of all), similar ones and a draw of the others. Unless noted, the call rests on the fitted dose curve; in most records, active means well fitted inhibition curve with a large enough effect; inconclusive means small, poorly fitted or top-dose-only effect; inactive means no such curve, though single readings can be large or run the other way.
SMILES,PI5P4Ka inh,L3MBTL1 inh,BAZ2B block,JMJD2A Tudor inh,JMJD2E inh,HP1b chromo inh
CCOc1ccc(CNCCc2ccc3c(c2)OCO3)cc1,0.9,-2.8%,-21.8%,-24.3%,·,12.5%
O=C(COc1ccc(Br)cc1)N1CCN(Cc2ccncc2)CC1,8.6,-4.3%,-3.0%,1µM*,?,?
O=C(CO)C(O)C(O)C(O)CO (stereo unspecified),?,3.3%,7.6%,56.2µM*,·,13.4%
CCOc1ccc(CN(CCc2ccc3c(c2)OCO3)Cc2ccc(OC)c(Br)c2)cc1,·,·,?,7.08µM*,·,?
COc1ccc(CNC(=O)C(NC(C)=O)C(C)C)cc1OC (stereo unspecified),0.6,·,4.8%,-4.1%,1.1%,35.8%
C/C(=N\NC(N)=O)c1c(O)n(C)c(=O)n(C)c1=O,-12.0,-1.1%,·,39.8µM*,9.3%,27.9%
O=[N+]([O-])c1ccc(CNCCc2ccccc2)cc1,20.7,5.8%,50.1µM*,20µM*,·,?
COc1ccc(NC(=O)c2ccco2)cc1NC(=O)COc1cccc(C)c1C,·,·,-0.5%,-17.9%,·,?
OCC(O)Cc1ccc2c(c1)OCO2 (stereo unspecified),·,·,·,·,-1.9%,·
Cc1c2ccncc2c(C)c2c1[nH]c1ccccc12,-6.2,7.5%,56.2µM*,-8.6%,12.6µM*,42.5%
CN(C)CC1CCCCC1OC(=O)Cc1ccc(Cl)c([N+](=O)[O-])c1 (stereo unspecified),-10.0,·,?,14.1µM*,·,?
O=C(N/N=C/c1c(O)n(Cc2ccco2)c(=O)[nH]c1=O)c1ccccc1O,-82.7*,·,?,79.4µM*,?,7.5%
CCOC(=O)C1CCN(Cc2ccc(Cl)nc2)CC1,-1.8,·,-0.4%,-10.6%,·,44.0%
CCCCC(=O)N/N=C/c1c(O)n(C2CC2)c(=S)[nH]c1=O,4.2,5.5%,?,-7.6%,?,37.9%
C(#CCN1CCOCC1)COCC#Cc1ccccc1,·,5.8%,?,?,3.3%,36.8%
COc1cc(C2c3cc4c(cc3C(OC(C)=O)[C@H]3COC(=O)C23)OCO4)cc(OC)c1OC (stereo partly specified),·,·,·,·,-11.4%,·
CCOc1cc(C=C2C(=O)NC(=O)NC2=O)cc([N+](=O)[O-])c1O,·,?,56.2µM*,·,7.7%,·
CCN(CC)c1ccc(/C=C2\C(=O)NC(=O)N(Cc3ccco3)C2=O)cc1,-57.1*,-26.7%,50.1µM*,?,-10.0%,-12.3%
NC(=O)c1cccn(Cc2ccc(C(F)(F)F)cc2)c1=O,12.5,·,-3.9%,-14.3%[11.4 µM],?,61.9%
CC(C)(O)[C@H]1O[C@@H]2CC[C@]3(C)[C@@]4(C)c5[nH]c6ccccc6c5C[C@@H]4CC[C@]3(O)C2=CC1=O,·,·,·,·,-5.9%,·
Clc1ccc(Cl)cc1,·,·,·,·,5.7%,·
CN(C)CCN(Cc1ccccc1)c1ccnc(N(C)C)c1C#N,-9.2,-1.2%,?,63.1µM*,?,?
N#CC(=Cc1ccc(O)c(O)c1)C(N)=S,·,·,·,·,8.91µM*,·
COc1cc(C=C(C#N)C#N)cc(O)c1O,·,·,·,·,11.2µM*,·
O=C1NC(=O)C(=Cc2ccc(SC3CCCCC3)o2)C(=O)N1,-74.8*,?,44.7µM*,?,?,50.1µM*
SMILES,PI5P4Ka inh,L3MBTL1 inh,BAZ2B block,JMJD2A Tudor inh,JMJD2E inh,HP1b chromo inh
O=[N+]([O-])c1ccccc1CNCCc1c[nH]c2ccccc12,-2.5,-9.7%,50.1µM*,22.4µM*,·,?
CC(C)(C)c1ccc(C(=O)Nc2ccc3nc(SCC(=O)N4CCCC4)sc3c2)cc1,·,·,-8.8%,-21.2%,·,45.1%
COc1cc2c(c(OC)c1OC)-c1ccc(O)c(=O)cc1[C@@H](NC(C)=O)CC2,3.3,-7.7%,·,56.2µM*,11.2µM*,51.3%
CCN(CC)C(=O)CN1CCN(c2ccccc2F)CC1,·,-6.9%,?,8.91µM*,?,?
CNC(=O)[C@H]1C[C@@H]1[C@H](NP(=O)(c1ccccc1)c1ccccc1)c1ccccc1,·,·,·,·,3.0%,·
COc1ccc(CNC(=O)CSCc2cnn(-c3ccccc3)c2-n2cccc2)cc1OC,·,·,28.2µM*,-30.2%,·,-12.7%
CCOc1ccccc1CNCCc1ccc2c(c1)OCO2,0.0,-1.2%,3.0%,-11.2%,·,21.3%
C[C@]12CC[C@H]3C(=CCc4cc(O)ccc43)[C@@H]1CCC2=O,4.2,0.6%,1.1%,-22.1%,?,25.7%
CC/C=C\C/C=C\C/C=C\C/C=C\C/C=C\CCCC(=O)NCC(=O)O,·,·,·,·,0.1%,·
CSc1ccc(CN2CCN(C(=O)COc3ccc(C)cc3)CC2)cc1,2.7,11.1%,56.2µM*,8.91µM*,?,?
CC(C)CC(=O)Nc1ccc(C(=O)Cn2c(=O)oc3ccccc32)cc1,-15.6,?,?,-30.3%,1.7%,7.9%
CC(=O)Nc1ccc(N=Cc2c(O)n(Cc3ccco3)c(=O)[nH]c2=O)cc1,?,-15.0%,-27.4%,-24.9%,?,37.0%
Fc1ccc(CNCCc2ccc3c(c2)OCO3)cc1,1.5,-2.4%,?,56.2µM*,·,6.6%
CCc1ccc(CNCCc2ccc(F)cc2)cc1,-1.5,34.2%,26.5%,2.0%,-5.2%,27.2%
CC(C)CCNC(=O)Cn1c(=O)oc2cc(S(=O)(=O)N3CCc4ccccc43)ccc21,-0.9,-3.2%,-4.4%,-25.5%,7.8%,40.6%
O=c1[nH]c(=S)n(-c2ccccc2F)c(O)c1C=NCc1ccco1,3.9,0.2%,-5.5%,-22.8%,-9.0%,16.7%
CCN1C[C@]2(COC(=O)c3ccccc3N3C(=O)C[C@H](C)C3=O)CC[C@H](OC)[C@@]34[C@@H]5C[C@H]6[C@H](OC)[C@H]5[C@](O)(C[C@@H]6OC)[C@@](O)([C@@H](OC)[C@@H]23)[C@@H]14,·,·,·,·,-27.5%,·
COc1ccc2c(CN3CC=C(c4ccccc4)CC3)cc(=O)oc2c1,5.6,·,-0.4%,-12.5%,?,71.4%
CCCCC(=O)N/N=C/c1c(O)n(CCCC)c(=S)[nH]c1=O,-18.0,?,70.8µM*,-25.6%,?,19.2%
OCC(CBr)(CBr)CBr,4.2,8.6%,-0.4%,-17.2%,·,27.5%
Cc1ccc(OCC(=O)N2CCN(Cc3ccc4c(c3)OCO4)CC2)cc1C,1.5,1.8%,?,-15.5%,7.6%,16.4%
c1cc(CNCCc2ccc3c(c2)OCO3)ccn1,0.4,-1.1%[2.29 µM],56.2µM*,8.91µM*,·,?
